Measurements as given in PubChem BioAssay (NCATS).
Results filed as inconclusive are left out. Calls of active or inactive are those of the source. Calls follow the shape of the dose curve; as a rule, active = well fitted inhibition curve with a large enough effect; inconclusive = small, poorly fitted or top-dose-only effect; inactive = flat fitted curve, though single readings scatter.

Assays:
[1] = tested on: CRL-7250; assay: Cytotoxic Profiling of Annotated Libraries Using Quantitative High-Throughput Screening (AID 1296008); settings: Five cell lines viability, CellTiter-Glo ATP luminescence, 48-72 h; max response: stronger effect = lower value; as to max response: % is scaled to controls: 0 for no effect and ±100 for the full control effect
Summary of the method: (§1)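 Cells exposed to compounds for 48 or 72 hr at 37 degrees Celsius. Viability read as ATP-coupled luminescence with CellTiter-Glo after 10 min at room temperature.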

[2] = tested on: HEK293; assay: as above; settings: Five cell lines viability, CellTiter-Glo ATP luminescence, 48-72 h; max response: stronger effect = lower value
Summary of the method: as §1

[3] = tested on: HaCat; assay: as above; settings: Five cell lines viability, CellTiter-Glo ATP luminescence, 48-72 h; max response: stronger effect = lower value
Summary of the method: as §1

[4] = tested on: KB-3-1; assay: as above; settings: Five cell lines viability, CellTiter-Glo ATP luminescence, 48-72 h; max response: stronger effect = lower value
Summary of the method: as §1

[5] = tested on: NIH3T3; assay: as above; settings: Five cell lines viability, CellTiter-Glo ATP luminescence, 48-72 h; max response: stronger effect = lower value
Summary of the method: as §1

[6] = tested on: HACAT; assay: qHTS assay to identify novel small-molecules to repurpose for Merkel cell carcinoma treatment (AID 1296009); settings: MCC and control cell lines, CellTiter-Glo viability, 72 h; at 44.8 µM (top of the series) unless noted
Summary of the method: (§2)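 Cells were treated for 72 hr at 37 degree celsius with compounds in 8- or 11-point dose response. Viability was read by CellTiter-Glo luminescence, normalized to no-cell (cytotoxicity) and DMSO controls.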

[7] = tested on: HEK293T; assay: as above; settings: MCC and control cell lines, CellTiter-Glo viability, 72 h; series mostly up to 44.8 µM
Summary of the method: as §2
Also: nearly all actives have a fitted effect of over 60% in size.

CC1=C2C3OC(=O)C(C)C3(O)CCC2(C)CCC1=O (configuration not stated)
inactive: max response [1] -29.1% | outcome [2] | outcome [3] | outcome [4] | outcome [5] | outcome [6] | Potency [7]

CN1CCC(c2c[nH]c3ccc(NC(=O)c4ccc(F)cc4)cc23)CC1
inactive: max response [1] -9.85% | outcome [2] | outcome [3] | max response [4] 7.4% | max response [5] -0.678% | outcome [6] | Potency [7]

C=C(C)C(C)C1OC23CC4(CO2)C(CCC2C5(C)CCC(OC6OCC(O)C(OC7OC(CO)C(O)C(OC8OCC(O)C(O)C8O)C7O)C6OC6OC(CO)C(O)C6O)C(C)(C)C5CCC24C)C3C(C)(O)C1OC(C)=O (configuration not stated)
inactive: max response [1] -0.008% | outcome [2] | outcome [3] | max response [4] 6.52% | max response [5] -2.26% | outcome [6] inactive [at 9.27 µM] | outcome [7] inactive [at 9.27 µM]

Cn1ccnc1CCOC(c1cc2nccc(C(=O)O)c2[nH]1)c1ccccc1Cl (configuration not stated)
inactive: outcome [1] | outcome [2] | outcome [3] | max response [4] 2.27% | max response [5] 4.24% | outcome [6] | Potency [7]

O=C1Nc2ccc(O)cc2O[C@H]1O[C@@H]1O[C@H](CO)[C@@H](O)[C@H](O)[C@H]1O
inactive: max response [1] -3.66% | outcome [2] | outcome [3] | outcome [4] | outcome [5] | outcome [6] | Potency [7]

COc1cc(/C=C/C(=O)OC2[C@H](O)CC(O)(C(=O)O)C[C@H]2O)ccc1O (some centres not stated)
inactive: max response [1] 3.9% | outcome [2] | outcome [3] | max response [4] 0.663% | max response [5] -0.19% | outcome [6] | Potency [7]

C[C@]12CCC[C@](C)(C(=O)O)C1CCC13C=C(CO)C(CCC12)C3 (some centres not stated)
inactive: max response [1] -11% | outcome [2] | outcome [3] | max response [4] 2.91% | outcome [5] | outcome [6] | Potency [7]

CC(=O)C1CCC2(C)C3=C(CCC12C)C1(C)CCC(=O)C(C)(C)C1CC3 (configuration not stated)
inactive: max response [1] -8.18% | outcome [2] | outcome [3] | outcome [4] | max response [5] -0.504% | outcome [6] | Potency [7]

CCC(C)C(=O)O[C@@H]1[C@@H](O)[C@@H](O[C@H]2O[C@H](CO)[C@@H](O)[C@H](O)[C@H]2O)O[C@H](CO)[C@H]1O (some centres not stated)
inactive: outcome [1] | outcome [2] | outcome [3] | outcome [4] | outcome [5] | outcome [6] inactive [at 17.4 µM] | Potency [7]

C=CC1(C)C=C2C(O)CC3C(C)(C(=O)O)CCCC3(C)C2CC1 (configuration not stated)
inactive: outcome [1] | outcome [2] | outcome [3] | max response [4] 7.58% | max response [5] -5.1% | outcome [6] | Potency [7]

CC1=CC(=O)CC(C)(C)C1(O)CCC(C)O (configuration not stated)
inactive: outcome [1] | outcome [2] | outcome [3] | outcome [4] | max response [5] 2.02% | outcome [6] | Potency [7]

CC1(C)CC[C@]2(C(=O)O[C@@H]3O[C@H](CO)[C@@H](O)[C@H](O)[C@H]3O)CC[C@]3(C)C(=CCC4[C@@]5(C)C[C@@H](O)[C@H](O)[C@@](C)(CO)C5CC[C@]43C)C2C1 (some centres not stated)
inactive: max response [1] 1.73% | outcome [2] | outcome [3] | outcome [4] | max response [5] -1.65% | outcome [6] inactive [at 17.4 µM] | Potency [7]

CCn1nnnc1NCc1ccc(C(C)C)cc1
inactive: outcome [1] | outcome [2] | outcome [3] | max response [4] 2.69% | outcome [5] | outcome [6] | Potency [7]

CC1(O)CCC2C(C(=O)O)=COC(OC3OC(CO)C(O)C(O)C3OC(=O)/C=C/c3ccc(O)cc3)C21 (configuration not stated)
inactive: outcome [1] | outcome [2] | outcome [3] | max response [4] 8.2% | outcome [5] | outcome [6] inactive [at 17.4 µM] | Potency [7]

CC(=O)OC1C(O)C(C)=C(CCC(C)CC(=O)O)C2(C)CCCC(C)(C)C12 (configuration not stated)
inactive: outcome [1] | outcome [2] | outcome [3] | max response [4] 0.797% | outcome [5] | outcome [6] | Potency [7]

C=C1[C@H]2[C@H](O[C@@H]3O[C@H](COC(=O)/C=C/c4cc(OC)c(O)c(OC)c4)[C@@H](O)[C@H](O)[C@H]3O)OC=C(C(=O)O)[C@H]2C[C@@H]1O
inactive: outcome [1] | outcome [2] | outcome [3] | outcome [4] | max response [5] 4.54% | outcome [6] inactive [at 17.4 µM] | Potency [7]

CC1(C)CC[C@]2(C(=O)O)CC[C@]3(C)C(=CCC4[C@@]5(C)CCC(O[C@@H]6OC[C@H](O)[C@H](O)[C@H]6O[C@@H]6O[C@H](CO)[C@@H](O)[C@H](O)[C@H]6O)[C@@](C)(CO)C5CC[C@]43C)[C@@H]2C1 (some centres not stated)
inactive: max response [1] -0.0042% | outcome [2] | outcome [3] | max response [4] 4.54% | max response [5] 2.38% | outcome [6] inactive [at 17.4 µM] | Potency [7]

CCC/C=C/C(=O)O[C@H]1CC(C)(C)CC2[C@]13[C@H](O)O[C@@]21CCC2[C@@]4(C)CC[C@H](O[C@@H]5O[C@H](C(=O)O)[C@@H](O)[C@H](O[C@@H]6O[C@H](CO)[C@H](O)[C@H](O)[C@H]6O[C@@H]6O[C@@H](C)[C@H](O)[C@@H](O)[C@H]6O[C@@H]6OC[C@](O)(CO)[C@H]6O)[C@H]5O[C@@H]5O[C@H](CO)[C@H](O)[C@H](O)[C@H]5O)C(C)(C)C4CC[C@@]2(C)[C@]1(C)C[C@H]3OC(C)=O (some centres not stated)
inactive: max response [1] -6.81% | outcome [2] | outcome [3] | max response [4] 6.11% | max response [5] 0.954% | outcome [6] inactive [at 9.27 µM] | outcome [7] inactive [at 9.27 µM]

CCOC(=O)[C@H](CCc1ccccc1)N[C@@H](C)C(=O)N1C2CCCCC2C[C@H]1C(=O)O (some centres not stated)
inactive: outcome [1] | outcome [2] | outcome [3] | max response [4] 6.12% | outcome [5] | outcome [6] | Potency [7]

CC(C)(O)c1ccc2c(c1)C(=O)CC1[C@](C)(CO)CCC[C@]21C (some centres not stated)
inactive: max response [1] -1.72% | outcome [2] | outcome [3] | max response [4] -6.05% | max response [5] -3.87% | outcome [6] | Potency [7]

CCCCNC(=O)[C@@H]1Cc2ccccc2N1C(=O)[C@@H](N)CC
inactive: max response [1] -0.785% | outcome [2] | outcome [3] | max response [4] 6.18% | max response [5] 3.92% | outcome [6] | Potency [7]

C=C1CC[C@@H]2[C@](C)(CO[C@@H]3O[C@H](CO)[C@@H](O)[C@H](O)[C@H]3O)CCC[C@@]2(C)[C@@H]1CCC1=CCOC1=O
inactive: outcome [1] | outcome [2] | outcome [3] | max response [4] 2.64% | outcome [5] | outcome [6] inactive [at 17.4 µM] | Potency [7]

CC12CCC3C(C)(C)C(O)CCC3(C)C1Cc1c(oc(C(=O)O)cc1=O)O2 (configuration not stated)
inactive: outcome [1] | outcome [2] | outcome [3] | outcome [4] | max response [5] 1.94% | outcome [6] | Potency [7]

COc1cc(/C=C/C(=O)OC2CC(C)=C(C(=O)O)/C2=C/CO[C@@H]2O[C@H](CO)[C@@H](O)[C@H](O)[C@H]2O)ccc1O (some centres not stated)
inactive: max response [1] 4.12% | outcome [2] | outcome [3] | outcome [4] | outcome [5] | outcome [6] inactive [at 17.4 µM] | Potency [7]

COc1cc(C/C(=C/NC(C)=O)N(CC(=O)Cc2ccccc2)C(C)=O)cc2c1OCO2
inactive: max response [1] -6.34% | outcome [2] | outcome [3] | max response [4] 7.98% | max response [5] 2.9% | outcome [6] inactive [at 17.4 µM] | Potency [7]

CC1CCC2C(C(=O)O)=CC3C(O)C(C)(C)CC123 (configuration not stated)
inactive: max response [1] -11.2% | outcome [2] | outcome [3] | outcome [4] | max response [5] -3.55% | outcome [6] | Potency [7]

COC(=O)C1=CO[C@@H](O[C@@H]2O[C@H](COC(=O)/C=C/c3cc(OC)c(O)c(OC)c3)[C@@H](O)[C@H](O)[C@H]2O)[C@@H]2C(CO)=CC[C@H]12
inactive: max response [1] -6.59% | outcome [2] | outcome [3] | max response [4] 1.62% | max response [5] 0.53% | outcome [6] inactive [at 17.4 µM] | Potency [7]

CC1(C)CCCC2(C)C3=C(C(=O)OC3O)C(O)CC12 (configuration not stated)
inactive: max response [1] -10.8% | outcome [2] | outcome [3] | max response [4] 2.72% | outcome [5] | outcome [6] | Potency [7]

Cc1nnc(C(C)C)n1C1CC2CCC(C1)N2CC[C@H](NC(=O)C1CCC(F)(F)CC1)c1ccccc1 (some centres not stated)
inactive: outcome [1] | outcome [2] | outcome [3] | max response [4] -4.91% | outcome [5] | outcome [6] | Potency [7]

O=C1NC(=Nc2ccccc2F)S/C1=C\c1ccc(C(=O)O)cc1
inactive: max response [1] -10.7% | outcome [2] | outcome [3] | outcome [4] | max response [5] -1.07% | outcome [6] | Potency [7]

C[C@@H]1C(=O)O[C@H]2[C@H]1CC[C@@]1(C)C(=O)C=C[C@](C)(O)[C@H]21
inactive: outcome [1] | outcome [2] | outcome [3] | max response [4] 1.87% | max response [5] -2.11% | outcome [6] | Potency [7]

CC(C)=CC/C=C(/C)[C@H]1CC[C@]2(C)[C@@H]1[C@H](O)CC1[C@@]3(C)CC[C@H](O)C(C)(C)[C@@H]3[C@@H](O[C@@H]3O[C@H](CO)[C@@H](O)[C@H](O)[C@H]3O[C@@H]3O[C@@H](C)[C@H](O)[C@@H](O)[C@H]3O)C[C@]12C (some centres not stated)
inactive: max response [1] -7.49% | outcome [2] | outcome [3] | max response [4] 7.96% | outcome [5] | outcome [6] inactive [at 17.4 µM] | Potency [7]

O=C1CC(c2ccc([N+](=O)[O-])cc2)=NN1c1ccccc1
inactive: outcome [1] | outcome [2] | outcome [3] | max response [4] 3.45% | max response [5] 2.7% | outcome [6] | Potency [7]

COc1ccc([C@H]2Cc3cccc(O)c3C(=O)O2)cc1
inactive: max response [1] -7.43% | outcome [2] | outcome [3] | max response [4] 9.62% | outcome [5] | outcome [6] | Potency [7]

CCOc1ccc(C(Nc2ccccn2)c2ccc3ccc(C)nc3c2O)cc1C (configuration not stated)
inactive: outcome [1] | outcome [2] | outcome [3] | max response [4] -0.87% | max response [5] -16.7% | outcome [6] | Potency [7]

CC(C)(O)c1ccc2c(c1)C(O)CC1C(C)(C(=O)O)CCCC21C (configuration not stated)
inactive: max response [1] -4.52% | outcome [2] | outcome [3] | max response [4] 3.03% | outcome [5] | outcome [6] | Potency [7]
